The text below walks through data of PubChem BioAssay.

The nature of experiment [1]: antimalarial activity against Dd2 strain (AID 2302;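 active means growth inhibition above 50% at the single 2 µM test dose, taken to imply half-maximal potency below 2 µM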;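 further: 0% = DMSO untreated growth and 100% = chloroquine plus artemisinin killed control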). The note with it: P. falciparum Dd2 in RBCs, LDH growth readout, 72 h; at 2 µM; active compounds read high.
Experiment [2] can be described thus: human hepatoma cell viability loss – ATP luminescence, cytotoxicity control for P. falciparum antimalarial project, primary screen (AID 2303;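 active means inhibition above 50%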;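 further: 0% = DMSO wells and 100% = digitonin-killed cells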). As to conditions: HepG2 viability, 24-48 h, at 10 µM, active compounds read high.
Experiment [3] deals with L-lactate dehydrogenase (Plasmodium falciparum (isolate CDC / Honduras)) (UniProt Q27743). Nature of the experiment: PfLDH activity inhibition – cell lysate, 3D7 strain, counter-screen for P. falciparum growth inhibition project (AID 2304).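 Further: 0% = vehicle and 100% = reference inhibitor.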 As to conditions: P. falciparum 3D7 crude extract, LDH APAD/NBT absorbance; at 2 µM; active compounds read high. In general terms: A counterscreen serves to expose hits that act by an unwanted route or on another target.
Chain of L-lactate dehydrogenase (Plasmodium falciparum (isolate CDC / Honduras)) (Q27743 whole entry, looked up): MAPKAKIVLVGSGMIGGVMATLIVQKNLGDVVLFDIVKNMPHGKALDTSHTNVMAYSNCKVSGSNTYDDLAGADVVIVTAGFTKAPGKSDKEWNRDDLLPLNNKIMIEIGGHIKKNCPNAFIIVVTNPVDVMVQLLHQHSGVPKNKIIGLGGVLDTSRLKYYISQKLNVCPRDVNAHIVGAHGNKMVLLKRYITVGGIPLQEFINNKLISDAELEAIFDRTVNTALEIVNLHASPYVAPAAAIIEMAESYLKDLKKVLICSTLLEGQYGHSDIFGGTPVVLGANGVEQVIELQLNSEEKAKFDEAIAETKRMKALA

The nature of experiment [4]: inhibition of 3D7 malaria parasite growth – strain 3D7 (AID 2306).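 Further: 0% = DMSO wells and 100% = chloroquine plus artemisinin control wells.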 The note with it: P. falciparum 3D7 erythrocytic growth, LDH absorbance, 72 h; at 2 µM; active compounds read high.
Experiment [5] addresses Calcium-dependent protein kinase 1 (Plasmodium falciparum (isolate 3D7)) (UniProt P62344). Nature of the experiment: PfCDPK1 kinase inhibitors, biochemical, TCAMS library (AID 1159585; cut-off not given, nearly all actives have IC50 up to about 0.98 µM;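 further: inhibitors leave more ATP so luminescence rises with inhibition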). As to conditions: recombinant PfCDPK1, Kinase-Glo ATP depletion luminescence. (In general: In Kinase-Glo more light means more ATP remaining.)
The target in experiment [6] is Plasmodium falciparum protein kinase 6 (PK6, PF3D7_1337100) (UniProt Q8IDW1). Nature of the experiment: PfPK6 kinase inhibitors, biochemical, TCAMS library (AID 1159586). The note with it: recombinant PfPK6, Kinase-Glo ATP depletion luminescence.
Chain of Plasmodium falciparum protein kinase 6 (PK6, PF3D7_1337100) (Q8IDW1 1-305): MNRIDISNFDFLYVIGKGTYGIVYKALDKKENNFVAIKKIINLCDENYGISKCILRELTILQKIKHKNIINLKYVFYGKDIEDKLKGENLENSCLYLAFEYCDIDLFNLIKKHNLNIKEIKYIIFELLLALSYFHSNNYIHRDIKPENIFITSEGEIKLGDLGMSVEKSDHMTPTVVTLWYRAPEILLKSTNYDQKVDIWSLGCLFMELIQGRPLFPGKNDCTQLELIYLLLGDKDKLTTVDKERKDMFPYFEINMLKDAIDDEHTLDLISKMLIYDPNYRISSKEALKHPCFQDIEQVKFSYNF
For experiment [7], the target named is Protein kinase 7 (PK7), Plasmodium falciparum 3D7 (PF3D7_0213400) (UniProt Q7YTF7). Put plainly: inhibition of Plasmodium PK7 catalytic activity – biochemical, TCAMS antimalarial set, Kinase-Glo luminescence (AID 1159587). As to conditions: recombinant PfPK7, Kinase-Glo ATP depletion luminescence.
Chain of Protein kinase 7 (PK7), Plasmodium falciparum 3D7 (PF3D7_0213400) (Q7YTF7 1-343): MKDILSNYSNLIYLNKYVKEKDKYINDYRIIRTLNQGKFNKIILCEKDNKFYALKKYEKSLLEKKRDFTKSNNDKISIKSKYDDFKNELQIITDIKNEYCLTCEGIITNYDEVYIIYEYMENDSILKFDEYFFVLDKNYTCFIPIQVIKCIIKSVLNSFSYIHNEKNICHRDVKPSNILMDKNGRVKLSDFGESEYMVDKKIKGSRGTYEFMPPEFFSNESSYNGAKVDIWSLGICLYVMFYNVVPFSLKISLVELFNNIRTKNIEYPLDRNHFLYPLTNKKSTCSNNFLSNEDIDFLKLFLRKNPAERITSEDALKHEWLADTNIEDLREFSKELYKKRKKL
Experiment [8] addresses Calcium-dependent protein kinase 4 (Plasmodium falciparum (isolate 3D7)) (UniProt Q8IBS5). Put plainly: PfCDPK4 kinase inhibitors, biochemical, TCAMS library (AID 1159588; cut-off not given, nearly all actives have IC50 up to about 0.91 µM). The note with it: recombinant PfCDPK4, Kinase-Glo ATP depletion luminescence.

Structures are written as SMILES. Values without a mark were called inactive. For some of these results: Entries with a potency or affinity are not part of this list. Activity calls are given as the source filed them. Unless noted, how the calls were made is not given here.

Chain of Calcium-dependent protein kinase 4 (Plasmodium falciparum (isolate 3D7)) (Q8IBS5 whole entry, looked up): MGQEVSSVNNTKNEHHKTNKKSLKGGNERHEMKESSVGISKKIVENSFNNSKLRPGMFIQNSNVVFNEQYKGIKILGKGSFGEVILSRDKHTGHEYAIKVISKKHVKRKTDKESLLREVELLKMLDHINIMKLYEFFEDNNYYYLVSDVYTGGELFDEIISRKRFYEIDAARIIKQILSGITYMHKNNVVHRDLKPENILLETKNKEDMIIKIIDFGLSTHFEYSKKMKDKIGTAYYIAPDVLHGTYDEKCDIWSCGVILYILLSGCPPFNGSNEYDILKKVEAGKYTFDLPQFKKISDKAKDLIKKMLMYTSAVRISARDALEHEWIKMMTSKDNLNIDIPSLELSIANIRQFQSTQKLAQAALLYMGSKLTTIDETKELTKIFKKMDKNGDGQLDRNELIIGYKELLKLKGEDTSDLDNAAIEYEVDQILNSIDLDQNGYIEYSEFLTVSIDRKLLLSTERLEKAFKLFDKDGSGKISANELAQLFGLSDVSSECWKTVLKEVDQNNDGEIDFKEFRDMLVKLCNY
Chain of Calcium-dependent protein kinase 1 (Plasmodium falciparum (isolate 3D7)) (P62344 whole entry, looked up): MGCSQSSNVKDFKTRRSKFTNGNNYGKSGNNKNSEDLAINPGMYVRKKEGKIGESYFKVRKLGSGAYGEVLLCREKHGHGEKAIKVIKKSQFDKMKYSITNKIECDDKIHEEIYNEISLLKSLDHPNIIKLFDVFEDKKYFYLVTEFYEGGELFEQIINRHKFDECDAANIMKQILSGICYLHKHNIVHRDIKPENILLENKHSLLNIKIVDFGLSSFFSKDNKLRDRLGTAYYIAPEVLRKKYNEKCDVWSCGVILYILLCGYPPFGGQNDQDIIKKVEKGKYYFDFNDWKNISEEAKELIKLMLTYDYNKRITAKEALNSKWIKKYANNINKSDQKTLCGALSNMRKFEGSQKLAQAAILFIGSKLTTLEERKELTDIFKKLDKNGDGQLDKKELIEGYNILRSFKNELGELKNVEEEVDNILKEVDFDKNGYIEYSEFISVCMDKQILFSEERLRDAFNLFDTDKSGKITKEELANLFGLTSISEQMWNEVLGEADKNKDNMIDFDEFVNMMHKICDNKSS

`CSC1=NC(=Nc2c(C)cccc2C)C2(CCCCC2)N1c1ccccc1Cl`: the growth inhibition in experiment [1] was 57% (active); in experiment [4], 95% (active). Further, the inhibition (as a rule, the relative decrease from the control value, in per cent) in experiment [2] is 22%; in experiment [3] it was -6%. Besides, the outcome in experiment [5], in experiment [6], in experiment [7] and in experiment [8] was inactive.
For `O=C(Nc1cccc(-c2ccc(-c3nc4ccccc4[nH]3)cc2)c1)c1csnn1`, the figures for the growth inhibition in experiment [1] and in experiment [4] were 21% and 91% (active), respectively. For the same compound, the inhibition in experiment [2] was 31%; in experiment [3] it was 0%. Besides, the result in experiment [5], in experiment [6], in experiment [7] and in experiment [8] was inactive.
Consider `COc1ccc(S(=O)(=O)N(c2cc(Br)cc3c2OCC3)S(=O)(=O)c2ccc(OC)c(N3CCN(C)CC3)c2)cc1N1CCN(C)CC1`, for which the values for the growth inhibition in experiment [1] and in experiment [4] were 98% (active) and 81% (active), respectively. Moreover, the inhibition in experiment [2] was 67% (active); in experiment [3], -8%. For the same compound, the result in experiment [5], in experiment [6], in experiment [7] and in experiment [8] was inactive.
As to `O=C(N[C@@H](CC1CCCCC1)C(=O)NC1CCCCC1)c1ccc(O)c(-c2cccc(C(F)(F)F)c2)c1`, the growth inhibition in experiment [1] was 95% (active); in experiment [4], 100% (active). The inhibition in experiment [2] is -7%; in experiment [3] it was -1%. Also, the outcome in experiment [5], in experiment [6], in experiment [7] and in experiment [8] was inactive.
In the case of `COc1ccc(-c2cccc(CNC3CCN(C)CC3)c2)cc1S(=O)(=O)NCc1ccccc1`, the growth inhibition in experiment [1] is 22%; in experiment [4], 90% (active). In addition, the figures for the inhibition in experiment [2] and in experiment [3] were 18% and -5%, respectively. Besides, the result in experiment [5], in experiment [6], in experiment [7] and in experiment [8] was inactive.
On to `Oc1ccc(CCNCCCCCCNCCc2ccc(Cl)cc2)c(Cl)c1O`, for which the growth inhibition in experiment [1] was 30%; in experiment [4], 100% (active). The inhibition was 23% in experiment [2] and -7% in experiment [3]. The outcome in experiment [5], in experiment [6], in experiment [7] and in experiment [8] was inactive.
Turning to `CC(C)(C)c1nn(-c2ccccc2)c2[nH]c(=O)c(CNCCc3ccccc3)cc12`, the growth inhibition in experiment [1] was 90% (active); in experiment [4], 94% (active). The inhibition is -7% in experiment [2] and 0% in experiment [3]. Besides, the outcome in experiment [5], in experiment [6], in experiment [7] and in experiment [8] was inactive.
As for `Fc1cc(Cl)ccc1Nc1ccnc2cc(-c3ccc(CN4CCCCC4)o3)ccc12`, the growth inhibition is 99% (active) in experiment [1] and 100% (active) in experiment [4]. Further, the inhibition in experiment [2] is 16%; in experiment [3], -1%. Further, the outcome in experiment [5], in experiment [6], in experiment [7] and in experiment [8] was inactive.
As for `CC(C)Cc1cn(-c2nc(-c3nc4ccccc4[nH]3)cs2)c2cc(Cl)ccc12`, the figures for the growth inhibition in experiment [1] and in experiment [4] were 68% (active) and 99% (active), respectively. The figures for the inhibition in experiment [2] and in experiment [3] were 9% and -3%, respectively. Further, the outcome in experiment [5], in experiment [6], in experiment [7] and in experiment [8] was inactive.
As to `O=C(NCc1ccccc1)c1ncn(CCCN2CCC(N3CCCC3)CC2)c1-c1ccc(Cl)c(Cl)c1`, the growth inhibition in experiment [1] was 36%; in experiment [4] it was 89% (active). In addition, the inhibition in experiment [2] was 8%; in experiment [3] it was 3%. In addition, the result in experiment [5], in experiment [6], in experiment [7] and in experiment [8] was inactive.
On to `O=C(NCC1CCN(CC2CCCCC2)C1)c1cc(-c2cccc(Cl)c2)cs1` (stereo not given), for which the growth inhibition in experiment [1] was 8%; in experiment [4] it was 85% (active). The figures for the inhibition in experiment [2] and in experiment [3] were 51% (active) and 5%, respectively. Besides, the outcome in experiment [5], in experiment [6], in experiment [7] and in experiment [8] was inactive.
With `CCCCCN1CCCC1CNS(=O)(=O)c1cccc(C(=O)Nc2cccc(C(F)(F)F)c2)c1` (stereo not given), the growth inhibition in experiment [1] was 12%; in experiment [4], 96% (active). Moreover, the inhibition in experiment [2] is 15%; in experiment [3] it was 4%. Moreover, the result in experiment [5], in experiment [6], in experiment [7] and in experiment [8] was inactive.
`CN1CCN(c2cc(-c3cccc(C(F)(F)F)c3)nc(-c3ccncc3)n2)CC1`: the growth inhibition is 98% (active) in experiment [1] and 102% (active) in experiment [4]. For the same compound, the inhibition was 38% in experiment [2] and 1% in experiment [3]. Also, the outcome in experiment [5], in experiment [6], in experiment [7] and in experiment [8] was inactive.
Turning to `COc1ccc(NC(=O)N2CCCN(CCCCCNC(=O)/C=C/c3ccc(C(F)(F)F)cc3)CC2)cc1Cl`, the growth inhibition in experiment [1] was -5%; in experiment [4] it was 93% (active). The inhibition in experiment [2] is 21%; in experiment [3], 4%. Also, the result in experiment [5], in experiment [6], in experiment [7] and in experiment [8] was inactive.
For `FC(F)(F)c1cccc2c(NN=Cc3ccccc3)ccnc12`, the growth inhibition in experiment [1] was 90% (active); in experiment [4], 101% (active). For the same compound, the results for the inhibition in experiment [2] and in experiment [3] were 10% and -4%, respectively. Moreover, the result in experiment [5], in experiment [6], in experiment [7] and in experiment [8] was inactive.
With `COc1ccc(CCNCCCCCCNCCc2ccc(OC)c(OC)c2Cl)c(Cl)c1OC`, the growth inhibition in experiment [1] was -2%; in experiment [4] it was 96% (active). Also, the values for the inhibition in experiment [2] and in experiment [3] were 19% and 1%, respectively. Besides, the result in experiment [5], in experiment [6], in experiment [7] and in experiment [8] was inactive.
Take `Cc1ccc(CNC(=O)[C@H](Cc2ccccc2)Nc2cc(C)nc(NCC3CCCCC3)n2)cc1`: the growth inhibition was 89% (active) in experiment [1] and 101% (active) in experiment [4]. The inhibition in experiment [2] is -10%; in experiment [3], 0%. In addition, the outcome in experiment [5], in experiment [6], in experiment [7] and in experiment [8] was inactive.
For the compound `Cc1ccc(F)cc1S(=O)(=O)Nc1cccc(CCN2CCC(N3CCCCC3)CC2)c1`, the growth inhibition in experiment [1] is 9%; in experiment [4], 96% (active). The inhibition is 15% in experiment [2] and 5% in experiment [3]. In addition, the outcome in experiment [5], in experiment [6], in experiment [7] and in experiment [8] was inactive.
With `Cc1cccc(Oc2cccc3[nH]nc(N)c23)c1`, the growth inhibition in experiment [1] is -3%; in experiment [4], 85% (active). In addition, the inhibition is 6% in experiment [2] and -2% in experiment [3]. Also, the outcome in experiment [5], in experiment [6], in experiment [7] and in experiment [8] was inactive.
In the case of `Cc1cccc2[nH]c(-c3ccc(-c4ccc(CNCc5cnn(-c6ccccc6)n5)cc4)cc3)nc12`, the figures for the growth inhibition in experiment [1] and in experiment [4] were 99% (active) and 101% (active), respectively. Also, the results for the inhibition in experiment [2] and in experiment [3] were 35% and -4%, respectively. Further, the result in experiment [5], in experiment [6], in experiment [7] and in experiment [8] was inactive.
